Here are results for 21 compounds from PubChem BioAssay (NCATS).

Results filed as inconclusive are left out. Values without a mark were called inactive. Calls of active or inactive are those of the source. Calls come from the whole dose curve; as a rule, active = well fitted cell-killing curve with a large enough effect; inconclusive = small, poorly fitted or top-dose-only effect, or effect the other way; inactive = no such curve, though single readings can be large or run the other way.
Potency is the fitted concentration of half-maximal effect.

A short description of this experiment: Quantitative High-Throughput drug screen in 47 multiple myeloma cell lines against the NCATS MIPE library collection: XG6_PLB cell viability assay (AID 1919865). Note: nearly all actives have a fitted effect of over 40% in size. As to conditions: XG6 myeloma viability, CellTiter-Glo ATP luminescence, 48 h; series mostly up to 45.8 µM; viability (% of control): at the top concentration. The method, boiled down:
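Myeloma cells (500/well) treated with MIPE 4.0 compounds for 48 h at 37 °C, 5% CO2. Viability read as ATP via CellTiter-Glo luminescence after 5 min at RT; DMSO-only wells = 100%, media-only = 0% viability.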
For the compound `Cc1cccc(C=NNc2cc(N3CCOCC3)nc(OCCc3ccccn3)n2)c1`, the Potency was 16.6 µM (active).
Consider `O=C(c1cncc(Br)c1)N1CCC(N2CCCC2)CC1`, for which the “viability (% of control)” value was 118%.
On to `C[C@@H]1COC(Nc2ccc3ncnc(Nc4ccc(OCc5nccs5)c(Cl)c4)c3c2)=N1`, for which the Potency is 0.0372 µM (active).
In the case of `CN(C1CCc2c(c3ccccc3n2CC(=O)O)C1)S(=O)(=O)c1ccc(F)cc1` (stereo unspecified), the Potency was 1.87 µM (active).
Take `C1Cc2[nH]nc(-c3nn[nH]n3)c2C1`: the “viability (% of control)” value is 94.6%.
For `COc1ccc(OC)c(-c2nnc3ccc(-c4ccc(OC)c(O[C@@H]5CCOC5)c4)nn23)c1`, the Potency is 8.33 µM (active).
Take `Cc1ccc(CN2CCNCC2)cc1NC(=O)CNc1ccc(F)c(F)c1`: the “viability (% of control)” value was 113%.
As for `CC(C)c1ccccc1Cc1cc(C(=O)Nc2ccc(S(=O)(=O)c3ccccc3C(C)(C)C)cc2)c(O)c(O)c1O`, the Potency was 7.43 µM (active).
Still for that read-out and setting: the figure for `COc1cc(Nc2ncc(F)c(Nc3ccc4c(n3)N(COP(=O)(O)O)C(=O)C(C)(C)O4)n2)cc(OC)c1OC` is 1.48 µM (active).
Consider `Cc1c(NC(=O)OC[C@@H]2COCCN2)cn2ncnc(Nc3ccc4c(cnn4Cc4cccc(F)c4)c3)c12`, for which the Potency was 0.0372 µM (active).
Turning to `Nc1ccc(S(=O)(=O)Nc2ncccn2)cc1`, the “viability (% of control)” value was 104%.
Take `C[C@]12CC[C@H](O)CC1=CCC1C2CC[C@]2(C)C(n3cnc4ccccc43)=CCC12` (stereo partly specified): the Potency is 14.8 µM (active).
Turning to `O=C(C=Cc1c(C(=O)O)[nH]c2cc(Cl)cc(Cl)c12)Nc1ccccc1`, the “viability (% of control)” value is 109%.
Regarding `Cc1ccc2nc(NC(=O)CSc3nc4c(c(=O)n3-c3ccccc3)SCC4)sc2c1`, the Potency was 14.8 µM (active).
Consider `C[C@@H]1CN(CC(=O)Nc2ccc3c(c2)Cc2cccc(-c4cc(=O)cc(N5CCOCC5)o4)c2S3)C[C@H](C)O1`, for which the Potency was 9.35 µM (active).
`COc1cccc(Nc2c(C(N)=O)cnc3c(C)cc(S(=O)(=O)c4cccc(C(=O)N(C)C)c4)cc23)c1`: the “viability (% of control)” value is 118% [at 23.2 µM].
For `CC(C)(C)c1cc(NC(=O)Nc2ccc(-c3cn4c(n3)sc3cc(OCCN5CCOCC5)ccc34)cc2)no1`, the Potency is 0.418 µM (active).
`O=C(O)Cn1nnc(-c2cc(N3CCC(Oc4cc(F)ccc4Br)CC3)no2)n1`: the “viability (% of control)” value is 107%.
Take `COc1cc2c(Nc3ccc(NC(=O)c4ccccc4)cc3)ncnc2cc1OCCCN1CCOCC1`: the Potency was 14.8 µM (active).
Regarding `CCCCCCCCCC(=O)N[C@@H](Cc1c[nH]c2ccccc12)C(=O)N[C@H](CC(N)=O)C(=O)N[C@@H](CC(=O)O)C(=O)N[C@@H]1C(=O)NCC(=O)N[C@@H](CCCN)C(=O)N[C@@H](CC(=O)O)C(=O)N[C@H](C)C(=O)N[C@@H](CC(=O)O)C(=O)NCC(=O)N[C@H](CO)C(=O)N[C@@H]([C@@H](C)CC(=O)O)C(=O)N[C@@H](CC(=O)c2ccccc2N)C(=O)O[C@@H]1C`, the “viability (% of control)” value is 83.5%.
Consider `CN(C)c1nc(Cc2ccc(NC(=O)c3ccc4ccccc4c3)cc2)nc(Cl)c1CC(=O)O`, for which the “viability (% of control)” value is 97%.
